The text below walks through data of PubChem BioAssay (Tox21).

Activity calls are given as the source filed them. A call without a number means that no potency is given here. The call rests on the fitted dose curve; in most records, active means well fitted curve in the direction sought with a large enough effect in the repeat runs; inconclusive means weak or mixed curves; inactive means flat fitted curve, though single readings scatter.
Tags describe the fitted curve by direction and shape or compound fluorescence and quenching.

A short description of the first assay: qHTS assay to test for compound auto fluorescence at 590 nm (red) in HEK293 cell free culture (AID 720683). As to conditions: cell-free medium autofluorescence, Ex540/Em590 red; series mostly up to 91.3 µM. A digest of the protocol: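 Cell-free wells of DMEM with 10% FBS received compound, and intrinsic fluorescence was read at excitation/emission 540/590 nm. Values expressed as equivalence to Rose Bengal sodium.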
As for `C[C@]12CC[C@H]3[C@@H](CCC4=CC(=O)CC[C@@]43C)[C@@H]1CC[C@@H]2O`, the molecule was called inactive.

Consider `ClC(Cl)=C(c1ccc(Cl)cc1)c1ccc(Cl)cc1`, for which the call was inactive.

As to `[Hg+2].[I-].[I-]`, the molecule was classed as inactive.

For `CCCCCCCCCCCCBr`, the molecule was classed as inactive.

Consider `CCN(CC)c1c([N+](=O)[O-])cc(C(F)(F)F)c(N)c1[N+](=O)[O-]`, for which the call was inactive.

For the molecule `CCCCCCCCCCCCCN1CC(C)OC(C)C1` (stereo unspecified), the molecule was classed as inactive.

`Oc1ccc(C2(c3ccc(O)cc3)CCCCC2)cc1`: the result was inactive.

As for `Oc1c(Br)c(Br)c(Br)c(Br)c1Br`, the molecule was classed as inactive.

As for `O=c1[nH]c2ccccc2n1CCCN1CCC(n2c(=O)[nH]c3cc(Cl)ccc32)CC1`, the outcome was inactive.

With `O=[N+]([O-])c1cc(C(F)(F)F)c(Cl)c([N+](=O)[O-])c1Cl`, the result was inactive.

Consider `Cc1cc(N=Nc2ccccc2C)ccc1N`, for which the molecule was classed as inactive.

With `CC(C)CCCCCCCOP(=O)(Oc1ccccc1)Oc1ccccc1`, the molecule was classed as inactive.

As to `C=CC(=O)OCC(COC(=O)C=C)(COC(=O)C=C)COC(=O)C=C`, the molecule was classed as inactive.

On to `N#CNC#N`, for which the molecule was called inactive.

Take `CCCCCCCCCCCCCC[P+](CCCCCC)(CCCCCC)CCCCCC` (tested in a mixture with another compound): the result was inactive.

Regarding `CC1(C)[C@H](C(=O)O[C@H](C#N)c2cccc(Oc3ccccc3)c2)[C@@H]1/C=C(\Cl)C(F)(F)F`, the result was inactive.

Turning to `BrC(Br)C(Br)(Br)Br`, the result was inactive.

With `Fc1cccc(Cl)c1CCl`, the call was inactive.

With `Nc1ccc(Cc2ccc(N)c(Cl)c2)cc1Cl`, the outcome was inactive.

Regarding `O=c1ssc(Cl)c1Cl`, the outcome was inactive.

For `c1ccc(OCC2CO2)cc1` (stereo unspecified), the molecule was classed as inactive.

`CC(=O)C(Cl)(Cl)Cl`: the outcome was inactive.

Take `c1ccc2cc3c(cc2c1)-c1cccc2cccc-3c12`: the result was inactive.

The nature of another assay: qHTS assay to test for compound auto fluorescence at 590 nm (red) in HepG2 cell free culture (AID 720684). As to conditions: cell-free medium autofluorescence, red 540/590 nm; series mostly up to 91.3 µM. In short, it runs like this: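 Rose Bengal sodium served as the reference for red signal. Test compounds were dispensed into serum-containing MEM (10% FBS) without cells, and plates were read at 540/590 nm.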
For the molecule `O=C(CCl)C(Cl)Cl`, the result was inactive.

For the molecule `Oc1ccc(C2(c3ccc(O)cc3)c3ccccc3-c3ccccc32)cc1`, the molecule was called inactive.

For `CC(=O)O[C@H]1CC[C@@]2(C)C(=CC[C@@H]3[C@@H]2CC[C@]2(C)C(=O)CC[C@@H]32)C1`, the call was inactive.

Consider `CC(C)C1CCC(Cc2ccc(Cl)cc2)C1(O)Cn1cncn1` (stereo unspecified), for which the call was inactive.

Take `O=c1ssc(Cl)c1Cl`: the molecule was called inactive.

As to `c1ccc2cc3c(cc2c1)-c1cccc2cccc-3c12`, the call was inactive.

Another assay in a line: qHTS assay to test for compound auto fluorescence at 460 nm (blue) in HepG2 cell free culture (AID 720685). Further: potency means the concentration at half of the fitted maximal effect. As to conditions: Cell-free culture medium, blue autofluorescence 405/460 nm; series mostly up to 91.3 µM. A digest of the protocol: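 Cell-free plates of MEM plus 10% FBS received 23 nL compound or DMSO vehicle; blue-channel (405/460 nm) intensity scored against triamterene as reference fluorophore.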
In the case of `O=S(=O)(c1ccc(Cl)cc1)c1ccc(Cl)cc1`, the Potency result is “inactive”.

Take `N#C/C=C/C#N`: the Potency result is “inactive”.

As to `O=C(CCl)C(Cl)Cl`, the Potency entry was “inactive”.

For `C=CCC1=C(C)C(OC(=O)C2C(C=C(C)C)C2(C)C)CC1=O` (stereo unspecified), the Potency entry was “inactive”.

With `O=C/C(Cl)=C(/Cl)C(=O)O`, the Potency entry was “inactive”.

On to `Clc1ccc(C(c2ccccc2Cl)C(Cl)(Cl)Cl)cc1` (stereo unspecified), for which the Potency entry was “inactive”.

Regarding `Oc1ccc(C2(c3ccc(O)cc3)c3ccccc3-c3ccccc32)cc1`, the Potency entry is “inactive”.

As to `CC(=O)O[C@H]1CC[C@@]2(C)C(=CC[C@@H]3[C@@H]2CC[C@]2(C)C(=O)CC[C@@H]32)C1`, the Potency result was “inactive”.

As for `CC(C)C1CCC(Cc2ccc(Cl)cc2)C1(O)Cn1cncn1` (stereo unspecified), the Potency result was “inactive”.

Consider `O=C(O)COc1nc(Cl)c(Cl)cc1Cl`, for which the Potency entry was “inactive”.

With `CC(C)[C@H](C(=O)O[C@H](C#N)c1cccc(Oc2ccccc2)c1)c1ccc(Cl)cc1`, the Potency entry was “inactive”.

For `CCCOCC(=Nc1ccc(Cl)cc1C(F)(F)F)n1ccnc1`, the Potency result was “inactive”.

As to `CCCN(CC)CC1COC2(CCC(C(C)(C)C)CC2)O1` (stereo unspecified), the Potency entry was “inactive”.

`C[C@@H]1CC[C@@]2(OC1)O[C@H]1[C@@H](O)[C@H]3[C@@H]4CC[C@H]5C[C@@H](O[C@@H]6O[C@H](CO)[C@H](O[C@@H]7O[C@H](CO)[C@@H](O)[C@H](O[C@@H]8OC[C@@H](O)[C@H](O)[C@H]8O)[C@H]7O[C@@H]7O[C@H](CO)[C@@H](O)[C@H](O[C@@H]8O[C@H](CO)[C@@H](O)[C@H](O)[C@H]8O)[C@H]7O)[C@H](O)[C@H]6O)[C@H](O)C[C@]5(C)[C@H]4CC[C@]3(C)[C@H]1[C@@H]2C`: the Potency entry was “inactive”.

As to `C[C@]12CC[C@H]3[C@@H](CCC4=CC(=O)CC[C@@]43C)[C@@H]1CC[C@@H]2O`, the Potency result was “inactive”.

Regarding `ClC(Cl)=C(c1ccc(Cl)cc1)c1ccc(Cl)cc1`, the Potency result was “inactive”.

In the case of `[Hg+2].[I-].[I-]`, the Potency entry is “inactive”.

Consider `CCCCCCCCCCCCBr`, for which the Potency result was “inactive”.

For `CCN(CC)c1c([N+](=O)[O-])cc(C(F)(F)F)c(N)c1[N+](=O)[O-]`, the Potency entry was “inactive”.

For the molecule `CCCCCCCCCCCCCN1CC(C)OC(C)C1` (stereo unspecified), the Potency entry was “inactive”.

For the molecule `Oc1ccc(C2(c3ccc(O)cc3)CCCCC2)cc1`, the Potency result was “inactive”.

In the case of `Oc1c(Br)c(Br)c(Br)c(Br)c1Br`, the Potency entry was “inactive”.

`O=c1[nH]c2ccccc2n1CCCN1CCC(n2c(=O)[nH]c3cc(Cl)ccc32)CC1`: the Potency result was “inactive”.

With `O=[N+]([O-])c1cc(C(F)(F)F)c(Cl)c([N+](=O)[O-])c1Cl`, the Potency result was “inactive”.

For `Cc1cc(N=Nc2ccccc2C)ccc1N`, the Potency entry is “inactive”.

Take `CC(C)CCCCCCCOP(=O)(Oc1ccccc1)Oc1ccccc1`: the Potency entry is “inactive”.

Take `C=CC(=O)OCC(COC(=O)C=C)(COC(=O)C=C)COC(=O)C=C`: the Potency result is “inactive”.

For the molecule `N#CNC#N`, the Potency entry is “inactive”.

Take `CCCCCCCCCCCCCC[P+](CCCCCC)(CCCCCC)CCCCCC` (tested in a mixture with another compound): the Potency entry is “inactive”.

As for `CC1(C)[C@H](C(=O)O[C@H](C#N)c2cccc(Oc3ccccc3)c2)[C@@H]1/C=C(\Cl)C(F)(F)F`, the Potency entry is “inactive”.

For `BrC(Br)C(Br)(Br)Br`, the Potency result is “inactive”.

As to `Fc1cccc(Cl)c1CCl`, the Potency result is “inactive”.

Turning to `Nc1ccc(Cc2ccc(N)c(Cl)c2)cc1Cl`, the Potency result was “inactive”.

For `O=c1ssc(Cl)c1Cl`, the Potency entry was “inactive”.

Take `c1ccc(OCC2CO2)cc1` (stereo unspecified): the Potency result is “inactive”.

Consider `CC(=O)C(Cl)(Cl)Cl`, for which the Potency result is “inactive”.

For `c1ccc2cc3c(cc2c1)-c1cccc2cccc-3c12`, the Potency was 1410 nM [fluorescent] (active).
